HSP90 refold inh = HSP90 refolding inhibition in rabbit reticulocyte lysate; inhibition, % at 5.6 µM; AID 1789; luciferase refolding luminescence, 3 h; 0.91% of 290,000 active;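 active = inhibition above the screen-wide mean plus 3 SD, computed separately per campaign, cut at about 16% in these data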;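 also: 0% = DMSO wells and 100% = 60 µM geldanamycin wells; inhibitors lower the luminescence because luciferase stays unfolded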
Mdm2 MdmX PPI = inhibitors of human Mdm2/MdmX interaction. O15151+Q00987. SaOS-2 split-luciferase Mdm2/MdmX complementation, luminescence. inhibition, % at 8 µM. 3% of 330,000 active. AID 485346;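 active = inhibition of at least 50% at 8 µM in the primary screen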
CF NFkB inh = inhibitors of cystic fibrosis induced NF-kB. 0.86% of 360,000 active. KKLEB NF-kB-GFP reporter, PAF-induced, GFP fluorescence overnight. inhibition, % at 5 µM;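 active = at least 50% inhibition at 5 µM, scaled per plate between neutral and stimulator controls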;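 also: PAF is a Pseudomonas aeruginosa culture filtrate used as stimulus; plate controls were PAF-stimulated DMSO wells for no effect and unstimulated DMSO wells for full effect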
LGR2 antag = inhibitors of bursicon-induced Drosophila LGR2 receptor cAMP signaling; 0.35% of 380,000 active; inhibition, % at 9.99 µM; HEK293 LGR2, CRE-luciferase, bursicon-stimulated, 4 h; AID 720647;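 active = drop in luminescence signal, shown as inhibition above about 50% in the replicate tests, limit read from the data, passing the limit was not always enough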;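 also: agonist challenge used bursicon conditioned medium at about half maximal strength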
Peg3 promoter = inhibitors of Peg3 promoter; HeLa PEG-Prom luciferase reporter, luminescence, overnight; inhibition, % at 20 µM; 1.7% of 360,000 active;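 active = inhibition of at least 50% at 20 µM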
KKLEB cytotox = counter-screen for CF NF-kB inhibitors: cytotoxicity. 0.36% of 360,000 active. activity change (cytotoxicity), % at 5 µM. KKLEB CF airway cells viability, ATPlite luminescence, overnight; hits give low values; cells stimulated with P. aeruginosa culture filtrate;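 active = corrected activity change at or below -50% at 5 µM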
Mdm2 MdmX conf = confirmation of human Mdm2/MdmX interaction inhibitors; shares compounds with Mdm2 MdmX PPI; inhibition, % at 8 µM; Mdm2-MdmX binding, luminescent assay; 55% of 10,000 active; in the data active = inhibition above about 40%
FLuc counter = inhibits full-length luciferase, flagging false Mdm2/MdmX hits. shares compounds with Mdm2 MdmX PPI. SaOS-2 full-length luciferase counterscreen, luminescence. inhibition, % at 8 µM. 77% of 6,200 active. AID 504607;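 active = mean inhibition at 8 µM reaching about 37%, which flags the compound as non-specific, limit read from the data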;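 also: p53-null SaOS-2 cells with luciferase driven by a doxycycline-inducible promoter; compound on cells about two nights before reading with doxycycline added after day one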
Numbers without * were called inactive; / = not tested or not shown. This is a sample that favours compounds with a hit; in the whole collection about 3.6% have one here.

SMILES	HSP90 refold inh	Mdm2 MdmX PPI	CF NFkB inh	LGR2 antag	Peg3 promoter	KKLEB cytotox	Mdm2 MdmX conf	FLuc counter
FC(F)(F)c1cc(CCN2CCNC[C@@H]2CC2CCCCC2)cc(C(F)(F)F)c1	/	100*	20	13	96*	-22	19	/
CNC[C@@H]1Oc2ccc(N)cc2C(=O)N([C@H](C)CO)C[C@H]1C	/	/	/	7	/	/	/	/
Cc1cc(=O)n2[nH]c(=O)c(N=Nc3ccccc3)c2[nH]1	0	-2	-6	/	1	0	/	/
N/C(=N\OC(=O)c1cccc2ccccc12)c1ccc(Br)cc1	1	98*	-8	-33	-32	4	80*	94*
C[C@@H]1CN([C@@H](C)CO)C(=O)c2cc(C#CC3(O)CCCC3)cnc2O[C@H]1CN(C)C(=O)C1CCOCC1	/	/	/	4	/	/	/	/
CC(C)Cc1nc2oc3c(Cl)ncnc3c2c2c1CCCC2	1	68*	22	6	113*	-2	9	/
CCOC(=O)c1cnc(SCC(=O)Nc2sc(C)c(C)c2C#N)nc1N	-1	72*	47	/	45	-50*	7	/
CC(C)(C)NC(=O)C(c1ccncc1)N(Cc1cccs1)C(=O)Cn1nnc(-c2ccc(F)cc2)n1 (stereo unspecified)	0	53*	-23	/	22	-3	43*	55*
N#C/C(=C\c1ccc(-c2ccc(F)cc2)o1)C(=O)Nc1nc(-c2cccs2)cs1	4	71*	32	29	10	-34	21	/
CCCN(C)C[C@@H]1OCCCC[C@@H](C)Oc2ccc(NS(=O)(=O)c3ccc(C)cc3)cc2C(=O)N([C@H](C)CO)C[C@H]1C	/	/	/	6	/	/	/	/
C[C@@H]1CN([C@@H](C)CO)S(=O)(=O)c2ccc(C3=CCCCC3)cc2O[C@@H]1CN(C)C(=O)C1CCOCC1	/	/	/	1	/	/	/	/
COc1cc(/C=C/c2ccc(O)cc2)cc(OC)c1	-1	3	-3	-76	-282	-12	/	/
CCCCCc1cc(=O)oc2c(C(CCN3CCN(c4ccccc4)CC3)c3ccc4c(c3)OCO4)c(OC)cc(OC)c12 (stereo unspecified)	/	46	28	-1	-2	-16	/	/
C[C@@H]1CCCCO[C@@H](CN(C)Cc2ccc(Cl)c(Cl)c2)[C@@H](C)CN([C@H](C)CO)C(=O)c2cc(NC(=O)NC3CCCCC3)ccc2O1	/	/	/	-12	/	/	/	/
Cc1nn(-c2ccccc2)c2nc(-c3ccncc3)cc(C(=O)NCc3ccco3)c12	0	38	4	/	22	-14	/	/
CN(C)S(=O)(=O)c1ccc(C(=O)Nc2nnc(-c3ccc4c(c3)CCCC4)o2)cc1	1	60*	-31	4	19	-7	23	/
Oc1ccc(-c2cc(-c3ccc(O)cc3)nc(-c3ccccc3)n2)cc1	0	83*	-10	12	31	-2	29	/
CC1=C([N+](=O)[O-])C(c2ccccc2)C2=C(N1)c1ccccc1C2=O (stereo unspecified)	7	56*	42	/	10	-43	63*	79*
O=C(COC(=O)c1nsc(Cl)c1Cl)NC1CCCCC1	-4	20	15	-5	9	-5	/	/
O=c1cc(CN2CCN(C/C=C/c3ccccc3)CC2)c2cc(O)c(-c3ccccc3)cc2o1	-1	50*	-12	11	3	-14	42*	65*
Cc1cc(C)nc(NC(=NCCc2c[nH]c3ccccc23)NC(=O)C(C)(C)C)n1	-1	52*	20	12	19	4	17	/
CCOc1ccc(/C=C/c2c([N+](=O)[O-])c(=O)n(C)c(=O)n2C)cc1	6	34	9	18	4	14	/	/

Compound activity from PubChem BioAssay.
